Measured values reported in PubChem BioAssay (NCI).
This is part of a sample that, as a whole, favours compounds with a hit. Of some 83,000 tested, about 20% had one in any assay.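 Activity criterion: percent growth below 10, measured after cells in 96-well plates were exposed to a single compound concentration for 48 hours.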 A number with no mark means an inactive call. The source made the active and inactive calls.

Tests used:
Experiment in all cases: NCI-60 one-dose screen, 48 h (100 = growth as untreated, 0 = no growth, -100 = all killed)
SR leukemia = conditions: 10 µM unless noted
RPMI-8226 leukemia = conditions: 10 µM unless noted
OVCAR-8 ovarian = conditions: 10 µM unless noted
OVCAR-5 ovarian = conditions: 10 µM unless noted
OVCAR-4 ovarian = conditions: 10 µM
IGROV1 ovarian = conditions: 10 µM unless noted
OVCAR-3 ovarian = conditions: 10 µM unless noted
NCI/ADR-RES ovarian = conditions: 10 µM unless noted
HS 578T breast = conditions: 10 µM unless noted

SMILES	growth (SR leukemia)	growth (RPMI-8226 leukemia)	growth (OVCAR-8 ovarian)	growth (OVCAR-5 ovarian) [%]	growth (OVCAR-4 ovarian)	growth (IGROV1 ovarian)	growth (OVCAR-3 ovarian)	growth (NCI/ADR-RES ovarian)	growth (HS 578T breast)
COc1cc(NCc2ccccc2O)c2ncccc2c1	82.4%	46.9%	102%	69.6	82.3%	90.4%	97.2%	71.9%	
CC1(C)CC(=O)c2c(ccc(C(=O)C[C@@H](N)CO)c2N)O1	14.7%	0.0254% (active)	7.69% (active)	49.8	71.1%	12.9%	0.385% (active)	35%	84.7%
CCOC(=O)c1nn(C2CCCCO2)c2ccc(NC(=O)Cn3nnc4ccccc43)cc12 (stereo not drawn)	97.6%	107%	101%	97.7	104%	103%	110%	104%	99.4%
Cc1cccc(C[C@H](NC(=O)Nc2ccc(Cl)cc2F)C(=O)N[C@@H]2C(=O)N3C[C@H](OC(=O)CCN(C)C)C[C@H]3C(=O)N3CCCC[C@H]3C(=O)N[C@@H](C)C(=O)N3C[C@H](C)C[C@H]3C(=O)O[C@H]2C)c1	28.7%	10%	16.8%	32.6	11.4%	35.6%	8.87% (active)	94.9%	26.2%
CC(C)(C)c1cc(C(=O)N2CCC(C(=O)NCCN)CC2)cc(C(C)(C)C)c1	98.4%	94.4%	99%	98.9	105%	95.6%	104%	104%	92%
Cc1ccc(NC(=O)N[C@@H](Cc2cc(F)cc(F)c2)C(=O)N[C@@H]2C(=O)N3CCC[C@H]3C(=O)N3CCCC[C@H]3C(=O)N[C@@H](C)C(=O)N3C[C@H](C)C[C@H]3C(=O)O[C@H]2C)cc1	31.3%	20.1%	18.5%	34.6	11.3%	45.9%	19.8%	34.4%	35.6%
NS(=O)(=O)c1ccc(CCN2C(=O)/C(=C\c3ccccc3)C=C2c2ccc(Cl)cc2)cc1	103%	98.3%	98.2%	99.4	95.4%	91.9%		107%	93.9%
COc1ccc(NCc2cn(-c3ccc(C(=O)O)cc3)nc2-c2ccc(C(=O)O)cc2)cc1C(F)(F)F	131%	88.4%	103%	93.3	93.3%	99.7%	105%	105%	83.2%
CC(C)(C)OC(=O)N1C=C/C(=C\Cn2cc(-c3ccccc3)nn2)CC1	57.9%	62.9%	74.9%	104	18%	82.7%		76.9%	84.1%
CCCCC1COc2cccc3c2N1C=C/C3=C\C(=O)n1ccc2ccccc21 (stereo not drawn)	16.5%	65.7%	91.8%	94.5	65.2%	70.2%	68.4%	67.2%	88%
CCCSc1nc(N)nc2nc[nH]c12	107%	101%	99.8%	108	114%	80.8%	103%	108%	135%
COc1ccc(-c2cc(-c3ccc(Cl)cc3)nc(SCCCCCCC(=O)NO)n2)cc1	4.61% (active)	26.5%	21.1%	34.1	56.5%	11.1%		2.26% (active)	55.5%
COc1ccc(C(=O)/C=C/c2ccccn2)c(O)c1	-1.93% (active)	6.35% (active)	92.6%	96.3	92.1%	46.8%		94%	87.5%
CC(C)CSc1ncnc2nc[nH]c12	119%	71.4%	104%	86.6	100%	67.1%		100%	116%
c1ccc2c(c1)CN(CCCN1CCOCC1)C2	97.8%	95.5%	102%	99.1	102%	101%		98.7%	109%
CCn1cc(-c2[nH]c(=S)ncc2-c2ccc(Cl)cc2)c(-c2ccc(Br)cc2)n1	93.1%	77.6%	86.9%	90.5	94.2%	81.5%	97.4%	82.5%	
O=C(CCCCCCSc1nc(-c2ccc(Cl)cc2)cc(-c2ccc(Cl)cc2)n1)NO	5.47% (active)	34.9%	20.5%	39.4	35.9%	27.6%		3.91% (active)	69.5%
CC(C)(C)c1cc(C(=O)Nc2ccccc2C(=O)NCCN)cc(C(C)(C)C)c1	-28.6% (active)	-25% (active)	-43.7% (active)	27	43.3%	46.8%	18.9%	23.2%	75.3%
CCN(CC)CC(C)Nc1ccc(C)c2sc3ccccc3c(=O)c12 (stereo not drawn)	33.4%	11%	64.2%	68.9	75.9%	19.1%	77.5%	68.7%	73.8%
Cc1ncc(C(=O)Nc2ccc(CN3CCN(C)CC3)c(C(F)(F)F)c2)cc1C#Cc1c(N)ncc2ccc(C#N)cc12	16.1%	40.6%	53.2%	41.2	44.5%	10.4%	37.8%	61.7%	26.9%
CCOC(=O)c1nn(C2CCCCO2)c2ccc(NC(=O)CN3CCCC3)cc12 (stereo not drawn)	103%	105%	101%	99.1	99.4%	102%	109%	103%	
Cc1ccc(-c2cc(-c3ccc(C)cc3)nc(N3CCN(CCNc4ccnc5cc(Cl)ccc45)CC3)n2)cc1	-1.09% (active)	19.4%	25.4%	79.4	-59.4% (active)	5.07% (active)	-53.6% (active)	6.51% (active)	-22.6% (active)
COc1ccc2c(c1)C(C)Cc1c(ncnc1-n1cnc3ccccc31)N2C (stereo not drawn)	11.8%	26.5%	17.8%	48.7	70%	50.7%	6% (active)	11.3%	
C#C[C@]1(O)CC[C@H]2[C@@H]3CC=C4c5nc(Nc6ccccn6)sc5CC[C@]4(C)[C@H]3CC[C@@]21C	8.66% (active)	-45.6% (active)	27.6%	30.1	16.1%	32.7%	20.8%	22.6%	
COC(=O)C(=Cc1ccccc1[N+](=O)[O-])C(=O)OC	-22.3% (active)	-18.6% (active)	49.8%	56.6	21.6%	37.9%	-17.9% (active)	21.9%	34.5%
CCn1cc(-c2ccnc(NCCNS(=O)(=O)c3cccc4ccccc34)c2)c(-c2cccc(O)c2)n1	74.9%	74%	101%	123	99.9%	91.5%	100%	102%	
Cn1cc(-c2nnc(-c3cn(C)c4ncc(Br)cc34)o2)c2ccccc21	52.7%	88.5%	93.4%	93.4	90.3%	65.8%	88.2%	68.9%	89.6%
O=C(NNc1ccc(-c2ccccc2)nn1)c1ccccc1	103%	102%	99.5%	100	96%	99.3%	108%	102%	
